This is a sample that favours compounds with a hit; in the whole collection about 7.5% have one here.
Rab9 prom act = activates the Rab9 promoter. Huh7 Rab9 promoter-luciferase reporter, luminescence, 24 h. Potency, µM (series often up to 9.22 µM), for the others: at the top dose activation, negative = inhibition, most hits filed as activators. hit rate 2.8% among 320,000; further: % of control where 0% means no effect; nearly all actives have a fitted effect of over 60% in size
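Huh7 cells stably carrying a Rab9 promoter-luciferase reporter, 1500 cells per well in OP-MEM I with 10% FBS, treated with compound 24 hours at 37C. Luciferase activity read by luminescence after 10 minutes with Amplite reagent.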
NPC1 prom act = activates the NPC1 promoter | Huh7 NPC1 promoter luciferase reporter, 24 h | Potency, µM (highest dose often 9.22 µM), for the others: at the top dose activation, most hits filed as activators | hit rate 2.4% among 320,000; further: % of control where 0% means no effect; nearly all actives have a fitted effect of over 60% in size
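Huh7 cells stably carrying NPC1 promoter–luciferase, plated in Opti-MEM with 10% FBS for 2 h, were exposed to compound in DMSO for 24 h at 37 °C; luciferase reagent was added for 10 min and luminescence read.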
SMN2 splice up = SMN2 splice variant enhancement; Potency, µM (highest dose often 46.1 µM), without a hit: at the highest dose activity change, positive = activation, actives largely listed as activators; HEK293 SMN2-luciferase splicing reporter, luminescence, 30-36 h; hit rate 2.8% among 210,000; further: % of control where 0% means no effect; nearly all actives have a fitted effect of over 55% in size
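HEK293 cells carry an SMN2 minigene-luciferase reporter in which exon 7 inclusion puts luciferase in frame. Cells were seeded at 2000 cells/well, attached for 10-12 hours, then exposed to compounds for 30-36 hours at 37C before ONE-Glo luminescence.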
FLuc modulator = counter-screen for miR-21 project: firefly luciferase inhibitors or activators; Potency, µM (highest dose often 57.5 µM), without a hit: at the highest dose activity change, negative = inhibition, hits mostly inhibitors; purified FLuc, Km substrates, luminescence inhibition; hit rate 6.9% among 360,000; P08659; AID 588342;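 further: plate controls were vehicle for no effect and reference inhibitor for full effect; nearly all actives have a fitted effect of over 55% in size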
Target sequence (P08659 whole entry, looked up): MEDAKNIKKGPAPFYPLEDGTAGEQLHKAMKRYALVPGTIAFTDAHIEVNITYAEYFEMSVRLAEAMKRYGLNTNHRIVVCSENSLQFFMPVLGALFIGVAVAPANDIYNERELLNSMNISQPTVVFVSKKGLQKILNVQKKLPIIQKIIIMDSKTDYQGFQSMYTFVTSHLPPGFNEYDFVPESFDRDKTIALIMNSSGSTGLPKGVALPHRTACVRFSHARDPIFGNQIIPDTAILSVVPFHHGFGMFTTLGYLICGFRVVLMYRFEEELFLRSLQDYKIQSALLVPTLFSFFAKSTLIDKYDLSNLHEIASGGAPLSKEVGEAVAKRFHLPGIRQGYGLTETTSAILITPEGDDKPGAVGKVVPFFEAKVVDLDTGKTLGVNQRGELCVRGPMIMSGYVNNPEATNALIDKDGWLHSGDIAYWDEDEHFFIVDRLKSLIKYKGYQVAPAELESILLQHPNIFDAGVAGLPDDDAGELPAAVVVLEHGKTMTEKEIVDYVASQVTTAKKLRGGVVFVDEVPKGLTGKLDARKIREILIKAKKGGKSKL
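Purified P. pyralis luciferase (10nM final) with 10uM D-luciferin and 10uM ATP (Km levels) in 50mM Tris acetate pH 7.5, 10mM Mg acetate, 0.01% Tween-20, 0.05% BSA; qHTS 6-point titration, ~60 µM downward; luminescence read.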
ELG1 genotox = inducers of genotoxicity in HEK293T ELG1-luciferase cells. HEK293T ELG1-luciferase reporter, luminescence, 16 h. Potency, µM (titrated, usually from 46 µM), inactives show at the highest dose activity change, positive = activation, hits mostly activators. hit rate 1.3% among 330,000. AID 504466; further: % of control where 0% means no effect; nearly all actives have a fitted effect of over 60% in size
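Luminescence read-out: rising ELG1-luciferase signal, reflecting elevated ELG1 protein under genetic stress, flags genotoxic compounds. Cells were treated for 16 hr at 37 °C before ONE-Glo detection.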
* hit, by the source's call; u = inconclusive; x = no result given; ! = not confirmed by another sample; [ ] = another dose, or the depositor's remark. The call rests on the fitted dose curve; in most records, active means well fitted curve in the direction sought with a large enough effect; inconclusive means small, poorly fitted or top-dose-only effect, or another doubt; inactive means no such curve, though single readings can be large; an effect the other way counts as inactive or inconclusive. Potency means the concentration at half of the fitted maximal effect.

SMILES	Rab9 prom act	NPC1 prom act	SMN2 splice up	FLuc modulator	ELG1 genotox
COc1ccccc1Cn1c(CNS(=O)(=O)c2c(C)cc(C)cc2C)nc2cccnc21	x	x	x	-3.2%	x
Cc1ccc2nc(N3CCN(C(=O)C4COc5ccccc5O4)CC3)sc2c1 (centres undefined)	x	x	x	8.49µM*	x
O=[N+]([O-])c1ccc(O)c(N=Cc2sc3ccccc3c2O)c1	-16.6%	15.1%	-77.2%	10.7µM*	12.6%
Cc1nc2cc(N=NC3=C(O)CCCC3=O)ccc2s1	15.7%	9.5%	u	13.5µM*	u
O=C(O)c1ccccc1C(=O)Nc1ccc(Oc2ccccc2)cc1	1.3%	-0.3%	x	26.9µM*	1.2%
COc1ccc(C2=Nn3c(nnc3-c3ccc(OC)cc3)SC2)cc1	-17.3%	-29.7%	u	-9.0%	u
O=C1CCc2ccc(NS(=O)(=O)c3ccc(F)cc3)cc2N1	13.0%	-0.4%	u	-5.5%	18.3µM*
COc1ccc2nc(NC(=O)Nc3ccccc3)sc2c1	0.708µM*	u	0.891µM*	0.477µM*	u
Cc1ccccc1OCC(O)Cn1nnc2ccccc21 (centres undefined)	3.55µM*	u	11.2µM*	21.3µM*	u
Cc1ccc(SCc2ccc(C(=O)Nc3nccs3)o2)cc1	u	u	x	15.1µM*	7.9%
CS(=O)(=O)c1ccc(-c2cccc(NC(=O)COc3ccccc3)c2)nn1	0.3%	1.4%	x	-16.8%	7.6%
Cc1cc(C)n2nc(C(=O)OCC(=O)c3cc(C)n(CC4CCCO4)c3C)nc2n1 (centres undefined)	-3.7%	1.2%	6.3%	-17.5%	-0.7%
COc1ccccc1C(=O)Nc1ccc(OCC(=O)N2C(C)CCCC2C)cc1 (centres undefined)	8.5%	1.0%	x	8.49µM*	2.5%
COc1cccc(/C=N/NC(=O)COc2cccc3cccnc23)c1O	-25.3%	-8.2%	-22.8%	12µM*	2.5%
COc1ccc(N(CC(=O)NC2CCCC2)C(=O)CCC(=O)Nc2nc(C)cs2)cc1OC	-4.3%	-1.0%	x	0.5%	1.4%
O=C(CNC(=O)c1ccc2c(c1)OCCO2)N/N=C/c1ccc([N+](=O)[O-])cc1	1.7%	-5.0%	x	-0.2%	u
COC(=O)COc1ccsc1C(=O)OC	-1.5%	-2.5%	-11.0%	1.2%	-1.3%
CC(=O)c1cccc(NC(=O)C23CC4CC(C2)CC(n2cncn2)(C4)C3)c1	0.3%	-3.5%	-1.6%	0.5%	1.0%
CC(C)(C)C(=O)N1CCN(c2ccc(NC(=O)c3ccc4c(c3)OCCO4)cc2)CC1	-8.8%	-2.7%	x	u	-27.9%
CCOc1ccc(NC(=O)c2ccc(-c3cccc(Cl)c3C)o2)cc1	x	x	8.0%	-17.1%	x
COc1cc(OC)cc(-c2cc3nc(C)c(CCC(=O)O)c(C)n3n2)c1	-13.7%	-15.3%	-36.4%	15.1µM*	-10.8%
C/C=C(\C)CN1CCCC(N(C)CCc2ccc(OC)c(OC)c2)C1 (centres undefined)	-4.9%	-3.9%	x	-0.3%	-3.4%
Cn1ccsc1=NC(=O)c1ccc(S(C)(=O)=O)c([N+](=O)[O-])c1	30.0%	u	x	4.78µM*	11.6%
O=C(c1ccccc1)[C@H]1[C@H](c2ccccc2)[C@@]2(N=C(c3ccccc3)OC2=O)C2c3ccccc3C=NN21 (some centres undefined)	4.47µM*	3.98µM*	u	u	5.6%
CCc1oc2ccccc2c1C(=O)c1cc(Br)c(O)c(Br)c1	-4.7%	-1.3%	-8.6%	15.1µM*!	-0.4%
SMILES	Rab9 prom act	NPC1 prom act	SMN2 splice up	FLuc modulator	ELG1 genotox
CC(=O)Nc1ccc(C(=O)NNC(=O)c2ccc(Cl)cc2)cc1	-3.6%	-1.3%	x	-2.8%	-1.9%
CN(C)/C=C1\N=C(c2ccc(Cl)cc2Cl)OC1=O	0.631µM*	1.12µM*	-31.9%	u	9.2µM*
O=C(N/N=C/c1cc2c(cc1Br)OCO2)c1cc2ccccc2o1	22.1%	22.2%	x	9.53µM*	5.7%
O=C(O)c1ccc(CSc2nnc(SCc3ccccc3)s2)cc1	1.1%	-3.8%	-15.7%	u	-0.6%
COc1ccccc1NC(=O)c1ccc(C)c(S(=O)(=O)N2CCCCC2)c1	-4.4%	12.8%	x	u	-18.3%
CCc1cccc(C)c1NC(=O)C(CC)Sc1nc2ccncc2[nH]1 (centres undefined)	x	x	-15.4%	-10.1%	x
CCOC(=O)/C(C)=N/NC(C)=O	x	x	0.2%	x	x
CC(C)(C)NC(=S)Nc1ccc(Br)cc1	15.1%	6.3%	-21.8%	19µM*	1.9%
CCOC(=O)c1ccc(Nc2ncnc3nc[nH]c23)cc1	u	u	10µM*	u	u
c1ccc(COc2ccc(-c3csnn3)cc2)cc1	2.82µM*	1.78µM*	u	2.39µM*	25.8%
Cn1c(=O)[nH]c2cc(-c3noc(-c4ccc(Br)cc4)n3)ccc21	x	x	x	-5.3%	x
Cc1ccc(OCC(=O)Nc2nnc(S(=O)(=O)N3CCC(C)CC3)s2)cc1	-10.5%	-2.2%	x	5.6%	-1.3%
O=C(COC(=O)C1(c2ccccc2F)CCCC1)N1CCNC1=O	-2.5%	0.5%	x	6.7%	-0.5%
COc1ccc(NC(=O)CSC2=Nc3ccccc3C3=NC(CC(=O)NCCc4ccccc4)C(=O)N23)cc1 (centres undefined)	x	x	x	-3.3%	x
Cc1nn(-c2ccccc2)c(N)c1N=Nc1ccc2ccccc2c1	3.55µM*	u	12.6µM*	10.7µM*	u
CCCCOC(=O)c1ccc(NC(=O)c2ocnc2C)cc1	21.5%	18.7%	-8.5%	16.9µM*	4.7%
CC(C)c1cc(-c2nc(-c3ccc(Br)cc3)no2)n[nH]1	x	x	x	13.5µM*	x
COCCN(C(=O)COC(=O)Cc1coc2cc3c(cc12)CCC3)c1c(N)n(Cc2ccccc2)c(=O)[nH]c1=O	-4.1%	-4.1%	x	23.9µM*	0.5%
O=C(OCC(=O)N1CCN(C(=O)c2ccco2)CC1)c1cc(=O)c2ccccc2o1	-1.7%	-2.8%	-11.8%	-0.8%	1.3%
O=[N+]([O-])c1cc(-c2nc(-c3ccccc3)no2)ccc1NCc1cccnc1	x	x	x	-10.5%	x
Cc1ccc([N+](=O)[O-])cc1S(=O)(=O)Nc1cccc(S(=O)(=O)NC2=NCCC2)c1	x	x	x	x	0.4%
COc1ccc(CCNC(=O)c2nnn(-c3ccc4c(c3)OCCO4)c2N)cc1OC	-4.5%	13.2%	x	19µM*	9.7%
CCOC(=O)C1CCN(C(=O)c2cn(-c3ccccc3)nc2-c2cccnc2)CC1	3.5%	1.3%	-2.1%	13.5µM*	0.8%
CCOCCn1c(COc2ccc(C)cc2)nc2ccccc21	u	27.3%	u	u	9.3%
Cc1ccnc(N(C(=O)Nc2ccccc2)C2=NCC(C)(C)S2)c1	u	2.51µM*	x	19µM*	u
O=S(=O)(Cc1nc2ccccc2s1)c1ccccc1	3.16µM*	2µM*	14.1µM*	12µM*	4.61µM*
COc1ccccc1C(=O)OCc1cc(=O)n2c(C)csc2n1	x	x	x	19µM*	x
Cc1cc(N2CCCCC2)nc2ccc(NC(=O)/C=C/c3ccc(OCCC(C)C)cc3)cc12	x	x	0.2%	0.2%	x
CCc1ccccc1NC(=O)c1ccc2nc(C(C)C)oc2c1	x	x	x	-1.7%	x
COc1ccc(CN2CCN(C(=O)c3c(-c4ccccc4)noc3C)CC2)cc1F	-0.4%	-2.1%	x	-2.1%	-1.2%
